Four molecules from PubChem BioAssay can be followed below.

Several values for one entry are separate records, joined by “and”; a condition that tells them apart may be missing. Equal values may be shown once. Activity calls are given as the source filed them. Unless noted, no rule for the calls is given here.

The nature of assay [1]: compounds binding Alexa647 anti-His antibody – biochemical, small-molecule microarray, 635 nm fluorescence, artefact control for SMM control protein annotation, primary screen (AID 1128).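 Also: score merges feature fluorescence with signal-to-noise for each printed compound spot.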 As to conditions: higher = more signal.
Assay [2] deals with Human papillomavirus type 1a E7 protein (residues 1-88). Kind of assay: HPV1a E7 small-molecule binders, primary screen, biochemical, small-molecule microarray, residues 1-88, 635 nm (AID 1129). As to conditions: small-molecule microarray binding, fluorescence 635 nm; higher = more signal.
Assay [3] has as its target Focal adhesion kinase 1 (Homo sapiens) (UniProt Q05397). Kind of assay: PTK2 protein binding on printed compound slides – biochemical, small-molecule microarray, 635/667 nm fluorescence, BSA, DTT, primary screen (AID 1130).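 Also: composite of spot emission at 667 nm and signal to noise over triplicate slides.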 Particulars: 635 nm fluorescence, higher = more signal.
Assay [4] deals with Fibrinogen (Alexa647-labelled). Kind of assay: Alexa647-fibrinogen binding to printed small molecules – biochemical, small-molecule microarray, 635/667 nm fluorescence, artefact control for SMM control-protein annotation, profiling panel (AID 1131).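 Also: z-score merges 667 nm fluorescence with per-spot signal-to-noise over triplicate slides.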 As to conditions: fibrinogen-A647 binding fluorescence, higher = more signal.
In assay [5] the target is Follistatin (Homo sapiens) (UniProt P19883). Kind of assay: FST protein binding to printed compounds – biochemical, small-molecule microarray, 635/667 nm fluorescence, primary screen (AID 1132). Particulars: 635 nm fluorescence, higher = more signal.
Assay [6] deals with Fibroblast growth factor 2 (Homo sapiens) (UniProt P09038). Kind of assay: basic fibroblast growth factor binding to printed compounds – biochemical, small-molecule microarray, 635/667 nm fluorescence, primary screen (AID 1133). Particulars: FGF2, fluorescence 635/667, higher = more signal.
Assay [7] in a line: JC-1 mitochondrial potential readout, lung cancer cells – cell-based, A549, JC-1 fluorescence, basal, 24 h, 100 nL, profiling panel (AID 1138).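 Also: A549 lung adenocarcinoma cells under basal conditions with no added stimulus; test concentration not given here.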 As to conditions: higher = more signal.
In the next assay the test system is Lefty1. Kind of assay: Lefty1 protein binding to printed compounds – biochemical, small-molecule microarray, 635/667 nm fluorescence, primary screen (AID 1139). As to conditions: fluorescence 635/667, higher = more signal.
Assay [8] has as its system wheat germ agglutinin (Triticum aestivum), Alexa647-labelled. Kind of assay: Alexa647-WGA lectin binding to printed small molecules – biochemical, small-molecule microarray, 635/667 nm fluorescence, artefact control for SMM control-protein annotation, profiling panel (AID 1140).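 Also: score merges 667 nm feature emission with signal to noise over triplicate slides.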 As to conditions: WGA-A647 binding, 635 nm fluorescence, higher = more signal.
The target of assay [9] is Luciferin 4-monooxygenase (Photinus pyralis) (UniProt P08659). Kind of assay: inhibition of purified Photinus pyralis luciferase – biochemical, luminescence, purified enzyme, 2006 set, primary screen (AID 1141).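 Also: cell-free assay with purified firefly luciferase at 100 ng per well in PBS; test concentration not given here.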 As to conditions: purified firefly luciferase, SteadyGlo luminescence, 30 min; higher = more signal, called active from +8 up or from −8 down.
Assay [10] deals with Wnt5a (protein binding on small-molecule microarray). Kind of assay: small molecules binding Wnt5a protein – biophysical, small-molecule microarray, 635/667 nm fluorescence, primary screen (AID 1142).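 Also: fluorescence read at 667 nm with signal to noise per printed feature.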 Particulars: 635 nm fluorescence, higher = more signal.
The nature of assay [11]: ATP-based viability of Huh7 replicon cells – cell-based, CellTiter-Glo luminescence, basal, 48 h, cytotoxicity control for HCV replication inhibitor project, primary screen (AID 1143).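 Also: Huh7 hepatoma cells carrying a hepatitis C replication reporter with no stimulus; test concentration not given here.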 As to conditions: higher = more signal, called active from +8 up or from −8 down. In general terms: Replicon systems follow genome replication, usually without infectious particles.
The nature of assay [12]: Pseudomonas biofilm growth suppression – PAO1 strain, BacTiter-Glo luminescence, LB-PBS, primary screen (AID 1144). Particulars: P. aeruginosa PAO1 biofilm, 12 h, higher = more signal.
Assay [13] in a line: basal CRE-LacZ reporter activity in PC12 – cell-based, unstimulated, primary screen (AID 1145). As to conditions: no forskolin, luminescence, 4.5 h, higher = more signal, called active from +8 up or from −8 down.
Assay [14] is described as follows: forskolin-driven CRE-LacZ activity in PC12 – cell-based, CRE-LacZ reporter, forskolin-stimulated, primary screen (AID 1146).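 Also: PC12 cells with 6xCRE LacZ reporter stimulated by forskolin 10 µM; beta-galactosidase reporter signal reflecting CREB driven transcription.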 Particulars: luminescence, 4.5 h, higher = more signal, called active from +8 up or from −8 down.
Assay [15] addresses Streptavidin (Streptomyces avidinii) (UniProt P22629). Kind of assay: compounds binding control protein streptavidin – biophysical, small-molecule microarray, 635/667 nm fluorescence, artefact control for SMM compound annotation, primary screen (AID 1147).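 Also: signal reflects streptavidin binding to arrayed compounds as a control protein.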 As to conditions: higher = more signal.
Assay [16] is described as follows: probe aInhba binding on compound microarray – biochemical, small-molecule microarray, 635/667 nm fluorescence, primary screen (AID 1148).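 Also: score merges 667nm spot fluorescence with signal-to-noise for antibody binding to printed compounds.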 As to conditions: higher = more signal.
Assay [17] has as its target Torsin-1A (Homo sapiens) (UniProt O14656). Kind of assay: TOR1A wild-type binding on microarray – cell lysate, small-molecule microarray, lysate, 635/667 nm, primary screen (AID 1149). As to conditions: COS7 hTOR1A-WT lysate, 635 nm fluorescence, higher = more signal.
Assay [18] has the same target. Kind of assay: torsin A mutant lysate binding on microarrays – cell lysate, small-molecule microarray, COS7 lysate, 635/667 nm fluorescence, primary screen (AID 1150).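 Also: score pools 667 nm emission and signal to noise measuring lysate protein binding.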 As to conditions: COS7 hTOR1A mutant lysate, 635 nm fluorescence, higher = more signal.
The subject of assay [19] is Sonic hedgehog protein (Shh). Kind of assay: Sonic hedgehog microarray binding compounds – biochemical, small-molecule microarray, 635/667 nm fluorescence, primary screen (AID 1151).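 Also: Shh protein binding to compounds spotted on small-molecule microarray slides; score combines spot fluorescence intensity with signal-to-noise across triplicate slides.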 As to conditions: 635 nm fluorescence, higher = more signal.

Sequence of Focal adhesion kinase 1 (Homo sapiens) (Q05397 whole entry, looked up): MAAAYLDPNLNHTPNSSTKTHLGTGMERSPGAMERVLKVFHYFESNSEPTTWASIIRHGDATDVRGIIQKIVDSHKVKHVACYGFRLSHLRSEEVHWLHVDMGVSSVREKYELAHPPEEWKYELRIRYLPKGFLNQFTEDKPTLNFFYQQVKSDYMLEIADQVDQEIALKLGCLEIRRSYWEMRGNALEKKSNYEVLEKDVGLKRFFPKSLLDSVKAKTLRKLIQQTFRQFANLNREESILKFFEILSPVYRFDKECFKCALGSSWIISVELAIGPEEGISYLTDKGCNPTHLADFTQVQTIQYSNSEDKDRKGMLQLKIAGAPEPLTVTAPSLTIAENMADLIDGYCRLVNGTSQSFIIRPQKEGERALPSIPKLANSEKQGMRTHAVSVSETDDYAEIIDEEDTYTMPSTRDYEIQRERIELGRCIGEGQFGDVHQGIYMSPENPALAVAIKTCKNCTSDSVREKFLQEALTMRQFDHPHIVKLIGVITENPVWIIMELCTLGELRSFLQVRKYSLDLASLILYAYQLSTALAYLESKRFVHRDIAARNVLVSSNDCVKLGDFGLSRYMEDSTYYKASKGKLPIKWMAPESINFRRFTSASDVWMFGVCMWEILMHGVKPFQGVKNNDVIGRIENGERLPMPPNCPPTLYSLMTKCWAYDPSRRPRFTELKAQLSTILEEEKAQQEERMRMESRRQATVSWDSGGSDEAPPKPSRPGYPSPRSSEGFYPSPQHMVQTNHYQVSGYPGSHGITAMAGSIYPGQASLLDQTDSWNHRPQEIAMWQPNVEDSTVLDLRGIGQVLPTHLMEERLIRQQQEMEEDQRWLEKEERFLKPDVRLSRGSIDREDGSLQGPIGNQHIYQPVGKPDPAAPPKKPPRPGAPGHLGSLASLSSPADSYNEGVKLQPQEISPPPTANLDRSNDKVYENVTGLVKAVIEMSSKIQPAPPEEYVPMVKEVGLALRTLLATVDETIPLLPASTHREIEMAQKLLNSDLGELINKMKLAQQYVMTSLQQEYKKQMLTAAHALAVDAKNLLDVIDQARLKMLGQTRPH
Sequence of Torsin-1A (Homo sapiens) (O14656 whole entry, looked up): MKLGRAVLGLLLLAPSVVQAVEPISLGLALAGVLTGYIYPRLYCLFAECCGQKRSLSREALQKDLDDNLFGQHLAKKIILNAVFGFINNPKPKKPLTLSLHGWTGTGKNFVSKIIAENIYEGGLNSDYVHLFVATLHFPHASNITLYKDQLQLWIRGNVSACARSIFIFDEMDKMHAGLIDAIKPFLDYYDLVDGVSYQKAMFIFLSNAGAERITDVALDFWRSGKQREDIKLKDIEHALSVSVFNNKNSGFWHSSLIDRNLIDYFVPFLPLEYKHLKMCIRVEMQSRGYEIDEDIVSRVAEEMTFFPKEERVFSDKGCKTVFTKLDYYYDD
Sequence of Luciferin 4-monooxygenase (Photinus pyralis) (P08659 whole entry, looked up): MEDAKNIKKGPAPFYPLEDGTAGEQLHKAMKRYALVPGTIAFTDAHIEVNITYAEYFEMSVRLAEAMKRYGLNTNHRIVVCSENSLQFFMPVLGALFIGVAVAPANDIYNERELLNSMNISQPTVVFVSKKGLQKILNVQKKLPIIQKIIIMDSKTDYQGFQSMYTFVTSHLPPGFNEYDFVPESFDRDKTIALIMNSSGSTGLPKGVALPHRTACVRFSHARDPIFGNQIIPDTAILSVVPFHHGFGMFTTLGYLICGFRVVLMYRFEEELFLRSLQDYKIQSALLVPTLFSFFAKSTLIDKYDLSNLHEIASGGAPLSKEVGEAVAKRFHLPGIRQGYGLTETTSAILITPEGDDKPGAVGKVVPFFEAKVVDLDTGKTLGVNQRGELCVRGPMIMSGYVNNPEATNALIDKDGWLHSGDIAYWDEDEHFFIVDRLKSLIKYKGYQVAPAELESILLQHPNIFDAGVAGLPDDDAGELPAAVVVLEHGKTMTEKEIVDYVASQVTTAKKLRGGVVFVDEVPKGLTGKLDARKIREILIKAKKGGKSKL
Sequence of Follistatin (Homo sapiens) (P19883 whole entry, looked up): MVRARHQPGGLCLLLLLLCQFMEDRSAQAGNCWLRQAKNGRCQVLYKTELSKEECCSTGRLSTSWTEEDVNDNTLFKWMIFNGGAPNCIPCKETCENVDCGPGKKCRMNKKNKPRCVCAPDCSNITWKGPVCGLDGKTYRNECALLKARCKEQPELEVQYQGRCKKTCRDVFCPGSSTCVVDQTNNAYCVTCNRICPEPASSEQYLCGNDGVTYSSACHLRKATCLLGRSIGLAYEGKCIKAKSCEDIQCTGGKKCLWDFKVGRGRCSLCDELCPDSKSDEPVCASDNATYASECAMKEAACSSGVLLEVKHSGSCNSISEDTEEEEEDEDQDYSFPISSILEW
Sequence of Streptavidin (Streptomyces avidinii) (P22629 whole entry, looked up): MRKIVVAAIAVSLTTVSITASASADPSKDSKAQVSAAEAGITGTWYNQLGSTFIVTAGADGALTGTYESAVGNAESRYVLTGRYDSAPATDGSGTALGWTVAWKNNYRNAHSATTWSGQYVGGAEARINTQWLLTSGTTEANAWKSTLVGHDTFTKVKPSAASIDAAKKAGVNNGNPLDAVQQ
Sequence of Fibroblast growth factor 2 (Homo sapiens) (P09038 whole entry, looked up): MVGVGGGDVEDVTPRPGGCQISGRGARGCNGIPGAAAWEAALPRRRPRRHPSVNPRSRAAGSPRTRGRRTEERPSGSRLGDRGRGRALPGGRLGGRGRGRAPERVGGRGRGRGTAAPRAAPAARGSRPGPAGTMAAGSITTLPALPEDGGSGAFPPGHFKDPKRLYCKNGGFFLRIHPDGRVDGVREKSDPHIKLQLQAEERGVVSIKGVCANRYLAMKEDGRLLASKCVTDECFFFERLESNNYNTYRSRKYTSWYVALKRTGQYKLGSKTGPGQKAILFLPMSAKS

Consider `C=CCN(C(=O)C1N(c2c(Cl)cccc2CO)C(=O)C2C(C(=O)O)C3C=CC21O3)C(C)(C)C` (stereo not given), for which the composite z-score in [1] is -0.687 and -0.455; in assay [2], 0.0063 and -0.941; in [3] it was -0.0019 and 0.0154; in assay [4] it was -0.925 and -0.724; in assay [5], -0.85 and -0.957; in assay [6] it was -1.46 and -0.409. The composite z-score in the assay with Lefty1 was -1.33 and -1.93; in assay [8] it was -0.0278 and -0.665; in [10], -0.948 and -0.619; in [15], 0.163 and -1.11; in [16], -0.702 and -0.213; with Torsin-1A (Homo sapiens) [17], -2.54 and -1.22. Moreover, the composite z-score was -1.62 and -1.73 with Torsin-1A (Homo sapiens) [18]; -1.17 and -0.681 in assay [19]. The z-score in assay [7] is -0.868 and 1.49; in assay [9] it was 1.15 (inactive) and -1.5 (inactive); in assay [11], -0.488 (inactive) and 0.0489 (inactive); in assay [12], -0.774 (inactive) and -0.443 (inactive); in [13] it was -1.44 (inactive) and 0.329 (inactive); in assay [14] it was -0.219 (inactive) and -0.51 (inactive).

Take `C=C[C@@H](OC)[C@H](O)c1ccc(OC)c(O)c1`: the composite z-score was 0.0608 and -0.368 in [1]; -0.285 and -1.14 in [2]; -0.294 and -1.03 in assay [3]; -0.267 and -0.492 in [4]; 1.03 and 0.477 in [5]; 0.731 and 0.0203 in assay [6]. The composite z-score in the assay on Lefty1 was 0.85 and -0.493; in assay [8], -0.368 and 0.0786; in [10], 0.192 and -0.0615; in assay [15], -0.964 and -1.77; in [16], -0.281 and -0.306; with Torsin-1A (Homo sapiens) [17], 0.059 and -0.285. For the same molecule, the composite z-score was -0.242 and -0.089 with Torsin-1A (Homo sapiens) [18]; 0.439 and -0.117 in [19]. For the same molecule, the z-score in assay [7] was -0.366 and 0.877; in [9], 0.318 (inactive) and -0.905 (inactive); in [11], -0.825 (inactive) and 1.07 (inactive); in assay [12], 0.729 (inactive); in assay [13] it was 0.441 (inactive) and -0.142 (inactive); in assay [14], 0.0793 (inactive) and -1.37 (inactive).

`CC(C)[Si]1(C(C)C)OCc2cc(CCCc3cc4c(c(CCc5ccccc5)n3)[Si](C(C)C)(C(C)C)OC4)nc(CCc3ccccc3)c21`: the composite z-score in assay [1] is -0.779 and 0.0773; in assay [2] it was -0.265 and 0.56; in [3] it was -0.293 and -0.0124; in [4], -0.551 and 0.0539; in assay [5] it was -0.43 and 0.238; in assay [6] it was -0.0119 and 0.483. Further, the composite z-score with Lefty1 is -0.11 and 0.41; in assay [8] it was -1.24 and -0.214; in assay [10], 0.0898 and 0.0154; in [15], -0.59 and 0.473; in assay [16], -0.0791 and 0.0442; with Torsin-1A (Homo sapiens) [17], -0.473 and 0.21. In addition, the composite z-score in the assay with Torsin-1A (Homo sapiens) [18] is 0.0547 and 0.39; in assay [19], 0.405 and 0.595. The z-score was 0.627 and 0.00206 in [7]; -1.11 (inactive) and 0.714 (inactive) in assay [9]; -0.871 (inactive) and 0.114 (inactive) in assay [11]; 0.0644 (inactive) in assay [12]; 0.731 (inactive) and 0.469 (inactive) in [13]; -0.315 (inactive) and 0.352 (inactive) in [14].

Regarding `C=CCN(C(=O)C1N(CCCCCCO)C(=O)C2C(C(=O)O)C3C=CC21O3)C(C)(C)C` (stereo not given), the composite z-score in assay [1] was -1 and 0.0369; in assay [2], -1.24 and -0.385; in [3], -0.837 and -0.881; in assay [4] it was -4.96 and -2.32; in [5], -1.88 and -2.11; in assay [6], -1.42 and -1.7. Moreover, the composite z-score with Lefty1 was -2.49 and -1.84; in [8], -0.75 and -0.561; in [10] it was -1.54 and -1.09; in [15], -1.47 and -1.01; in [16], -0.251 and -0.278; with Torsin-1A (Homo sapiens) [17], -3.52 and -3.83. The composite z-score was -3.07 and -2.82 with Torsin-1A (Homo sapiens) [18]; -1.68 and -1.49 in assay [19]. The z-score in [7] was 0.219 and 0.389; in assay [9], -1.04 (inactive) and -0.426 (inactive); in assay [11], 0.317 (inactive) and 0.148 (inactive); in assay [12] it was 1.99 (inactive) and 1.42 (inactive); in assay [13] it was 0.992 (inactive) and -0.216 (inactive); in [14], 0.129 (inactive) and 0.453 (inactive).
